PPC-1+TRAIL kill = compounds killing PPC-1 cancer cells with TRAIL present (potentiator screen, no TRAIL-free arm) | 0.41% of 220,000 active | cell killing (% activity), % at 4 µM or 5 µM | PPC-1 cells + TRAIL, ATPLite viability luminescence;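 active means cell killing above 50% in the first pass at 4 µM, then a duplicate retest at 5 µM averaging 50% or more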
SENP8 block-1 = inhibitors of human SENP8 protease | Q96LD8 | purified SENP8, Z-RLRGG-aminoluciferin cleavage, luminescence | inhibition, % at 10 µM | 1.2% of 330,000 active; in the data active means inhibition above about 50%
Target sequence (Q96LD8 whole entry, looked up): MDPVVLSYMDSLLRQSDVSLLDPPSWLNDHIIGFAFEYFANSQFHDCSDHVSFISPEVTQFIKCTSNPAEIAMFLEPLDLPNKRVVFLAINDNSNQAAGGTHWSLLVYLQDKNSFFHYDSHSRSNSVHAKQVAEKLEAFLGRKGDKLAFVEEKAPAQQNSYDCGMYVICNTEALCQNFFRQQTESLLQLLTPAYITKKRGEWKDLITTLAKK
SENP7 block = blocks the human protease SENP7; Q9BQF6; recombinant SENP7, Z-RLRGG-aminoluciferin luminescence, 40 min; inhibition, % at 5 µM; 1.5% of 330,000 active;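 active means inhibition above about 50% at the single test dose, limit read from the data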
SENP6 block = blocks the human protease SENP6. Q9GZR1. Recombinant SENP6 catalytic domain, aminoluciferin luminescence. inhibition, % at 10 µM. 1.8% of 330,000 active;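 active means inhibition above about 50% at the single tested dose, limit read from the data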
Target sequence (Q9GZR1 628-1112 limits assumed): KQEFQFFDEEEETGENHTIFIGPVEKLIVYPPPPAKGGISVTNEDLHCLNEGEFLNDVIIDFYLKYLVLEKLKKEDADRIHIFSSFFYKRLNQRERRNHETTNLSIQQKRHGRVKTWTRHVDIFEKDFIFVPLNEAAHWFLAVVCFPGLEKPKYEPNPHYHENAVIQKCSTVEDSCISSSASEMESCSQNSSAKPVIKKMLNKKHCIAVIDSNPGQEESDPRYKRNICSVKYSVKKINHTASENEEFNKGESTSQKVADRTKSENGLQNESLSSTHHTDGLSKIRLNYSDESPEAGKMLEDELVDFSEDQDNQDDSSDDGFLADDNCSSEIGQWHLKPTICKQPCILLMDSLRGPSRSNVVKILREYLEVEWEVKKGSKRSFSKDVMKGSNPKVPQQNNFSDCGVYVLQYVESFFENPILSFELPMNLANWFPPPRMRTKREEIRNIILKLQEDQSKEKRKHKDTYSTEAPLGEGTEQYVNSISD
TRAIL sens C8 = caspase-8 TRAIL sensitization; AID 624354; 1% of 360,000 active; NB7+C8 cells + TRAIL, ATPlite viability luminescence; inhibition (viability loss, TRAIL sensitization), % at 10 µM;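 active means compounds causing at least 50% loss of cell viability in the single-dose screen, relative to plate controls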
SENP8 block-2 = blocks human SENP8 cleavage of Nedd8 substrate; recombinant SENP8, Nedd8 substrate fluorescence; inhibition, % at 20 µM; Q96LD8; 0.64% of 360,000 active; AID 602440; in the data active means inhibition mostly above about 40%, no sharp cut-off; inactive means mostly below about 27%
SENP8 confirm = confirmation of human SENP8 protease inhibitors | 40% of 6,200 active | shares compounds with SENP7 block | inhibition, % at 12.5 µM | Recombinant SENP8, Z-RLRGG-aminoluciferin luminescence, 60 min | AID 488912;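 active means mean inhibition across replicates above about 50%, limit read from the data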
SENP6 confirm = confirmation of human SENP6 protease inhibitors; AID 488915; 58% of 6,200 active; shares compounds with SENP7 block; recombinant SENP6, Z-RLRGG-aminoluciferin luminescence; inhibition, % at 12.5 µM
SENP7 conf = confirmation of human SENP7 protease inhibitors; 69% of 6,200 active; recombinant SENP7, Z-RLRGG-aminoluciferin luminescence, 40 min; inhibition, % at 12.5 µM; shares compounds with SENP7 block; AID 488917
Casp3 select = selectivity test for SENP inhibitors: human caspase-3 inhibition. purified caspase-3, Z-DEVD-aminoluciferin luminescence, 60 min. 60% of 6,200 active. shares compounds with SENP7 block. inhibition, % at 12.5 µM;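 active means mean inhibition above about 50%, limit read from the data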
SENP luc ctr = luminescence interference (SENP counter-screen); shares compounds with SENP7 block; Pre-incubated SENP8/Z-RLRGG-aminoluciferin, luciferase luminescence interference; inhibition, % at 12.5 µM; 39% of 6,200 active; AID 488919;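 active means mean inhibition above about 50% when retested at one dose, limit read from the data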
Of the large screens only hits and unclear results are named; the others gave an inactive call (follow-up assays come after a bar, where shown). Only some compounds are listed: those with a hit (about 3% of all), similar ones and a draw of the others.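 How the source made its calls, unless noted: active means mean inhibition above about 50% in the one-dose retest (limit read from the data); inactive means the rest.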

O=C(COC(=O)c1ccc2c(=O)n3c(nc2c1)CCC3)NC1CCS(=O)(=O)C1 (stereo not given)	none
CCOC(=O)c1c(C)oc2c1c(C=NCCC(=O)O)c(O)c1ccccc12	SENP8 block-1 66.0, SENP6 block 76.8 | SENP8 confirm inactive | SENP6 confirm inactive | SENP7 conf inactive | Casp3 select inactive | SENP luc ctr inactive
Cc1cc(/C=N/NC(=O)c2ccc(O)cc2)c(C)n1CC(C)C	none
Cc1cccnc1Nc1nc(-c2ccccc2)cs1	SENP8 block-1 92, SENP7 block 97, SENP6 block 97 (no result: PPC-1+TRAIL kill) | SENP8 confirm inactive | SENP6 confirm 96 | SENP7 conf 102 | Casp3 select 82 | SENP luc ctr 74
COc1ccc(/C=N/n2c(C)nc3ccccc3c2=O)cc1OC	none (no result: PPC-1+TRAIL kill)
CC(NC(=O)c1ccc(OC2CCN(C(=O)c3cccnc3)CC2)cc1)C1CC1 (stereo not given)	none
N#Cc1c(-c2ccccc2Cl)noc1/C=C/Nc1ccc(C(=O)O)cc1	SENP8 block-1 95.3, SENP7 block 68.7, SENP6 block 94.8 | SENP8 confirm 88.7 | SENP6 confirm 97.0 | SENP7 conf 97.2 | Casp3 select 84.1 | SENP luc ctr inactive
Nc1nn(-c2ccccc2)c(N)c1N=Nc1ccc2c(c1)OCO2	SENP6 block 61.8 | SENP8 confirm inactive | SENP6 confirm inactive | SENP7 conf 76.2 | Casp3 select inactive | SENP luc ctr 60.7
COCCCNC(=O)c1cccn2c(=O)c3cc4ccccc4cc3nc12	SENP8 block-1 85.4, SENP6 block 81.7 | SENP8 confirm inactive | SENP6 confirm inactive | SENP7 conf inactive | Casp3 select inactive | SENP luc ctr inactive
CN(C)c1ccc(NC(=S)NC23CC4CC(CC(C4)C2)C3)cc1	none (no result: PPC-1+TRAIL kill)
Cc1csc(NC(=O)COc2ccc3c(c2)CCC3)n1	SENP8 block-1 74, SENP7 block 84, SENP6 block 82 (no result: PPC-1+TRAIL kill) | SENP8 confirm 81 | SENP6 confirm 80 | SENP7 conf 96 | Casp3 select 80 | SENP luc ctr inactive
Fc1ccccc1-c1nc(-c2ccccc2)no1	SENP8 block-1 95, SENP7 block 99, SENP6 block 98 | SENP8 confirm inactive | SENP6 confirm 97 | SENP7 conf 102 | Casp3 select 90 | SENP luc ctr inactive
CC(=O)N(/N=C1\Sc2ccccc2C1=O)c1ccccc1C	SENP8 block-1 90, SENP7 block 63, SENP6 block 87 | SENP8 confirm inactive | SENP6 confirm 82 | SENP7 conf inactive | Casp3 select inactive | SENP luc ctr inactive
Cc1ccc(-n2nc3ccc(N)cc3n2)cc1C	SENP8 block-1 82, SENP6 block 91 (no result: PPC-1+TRAIL kill) | SENP8 confirm inactive | SENP6 confirm 94 | SENP7 conf 101 | Casp3 select 82 | SENP luc ctr 52
Cc1ccc(S(=O)(=O)NCc2ccccc2)cc1C(=O)NC1CCC(C)CC1 (stereo not given)	none (no result: PPC-1+TRAIL kill)
N/C(=N\OC(=O)Nc1ccccc1)c1ncc(C(F)(F)F)cc1Cl	SENP6 block 50 | SENP8 confirm 52 | SENP6 confirm inactive | SENP7 conf 77 | Casp3 select 69 | SENP luc ctr 57
CN(C)S(=O)(=O)c1ccc(NC(=O)c2cc3ccccc3o2)cc1	none
Cc1nc(-c2ccccn2)nc(N(C)c2ccccc2)c1Cl	none (no result: PPC-1+TRAIL kill)
Cc1cc(S(=O)(=O)NCc2ccccc2)ccc1OCC(=O)N1CCCC1	none (no result: PPC-1+TRAIL kill)
O=C(NNC(=O)c1ccccc1Br)c1ccccc1Cl	none
Cc1ccc2c(CC(=O)N3CCc4ccccc43)coc2c1	SENP8 block-1 66.1, SENP7 block 81.9, SENP6 block 81.3 | SENP8 confirm inactive | SENP6 confirm inactive | SENP7 conf 59.5 | Casp3 select 69.5 | SENP luc ctr inactive
CN(C)c1ccc(N=Nc2cccc(F)c2)cc1	SENP8 block-1 87, SENP7 block 95, SENP6 block 94 (no result: PPC-1+TRAIL kill) | SENP8 confirm inactive | SENP6 confirm 73 | SENP7 conf 56 | Casp3 select 59 | SENP luc ctr 64
O=C(Nc1cccc(Oc2c(F)c(F)c(F)c(F)c2F)c1)N1C[C@@H]2C[C@@H](C1)c1cccc(=O)n1C2	none
O=C(NC(=S)Nc1ccc(S(=O)(=O)Nc2nccs2)cc1)c1ccc(F)cc1	SENP6 block 64.0 | SENP8 confirm inactive | SENP6 confirm inactive | SENP7 conf 66.1 | Casp3 select inactive | SENP luc ctr 52.1
Fc1ccccc1SCc1nnc(-c2ccccc2Br)o1	SENP8 block-1 53 | SENP8 confirm 66 | SENP6 confirm 67 | SENP7 conf 86 | Casp3 select inactive | SENP luc ctr inactive
O=C(c1cc(-c2ccc3c(c2)OCO3)on1)N1CCN(c2ccccc2)CC1	none
Cc1ccccc1NC(=S)N1CCC(NC(=O)c2ccco2)CC1	none
O=C(OCc1ccc(Cl)c(Cl)c1)c1cccnc1Cl	none (no result: PPC-1+TRAIL kill)
COc1cccc(/C=N/NC(=O)CNC(=O)C(c2ccccc2)c2ccccc2)c1O	SENP6 block 52 (no result: PPC-1+TRAIL kill) | SENP8 confirm inactive | SENP6 confirm inactive | SENP7 conf 63 | Casp3 select 59 | SENP luc ctr inactive
Cc1ccccc1NC(=O)Nc1ccc2c(c1)OCO2	SENP8 block-1 79.3, SENP7 block 95.6, SENP6 block 91.2 (no result: PPC-1+TRAIL kill) | SENP8 confirm inactive | SENP6 confirm 73.6 | SENP7 conf inactive | Casp3 select 92.4 | SENP luc ctr inactive
CN(CCc1ccccc1)C1CCCN(S(=O)(=O)CC(F)(F)F)C1 (stereo not given)	none (no result: PPC-1+TRAIL kill)
Cc1ccc(CNc2nc3ccccc3n2C)cc1	SENP8 block-1 59.0, SENP7 block 71.9, SENP6 block 78.4, TRAIL sens C8 58.3 (no result: PPC-1+TRAIL kill) | SENP8 confirm 60.9 | SENP6 confirm 61.5 | SENP7 conf 90.6 | Casp3 select 87.7 | SENP luc ctr 75.1
Nc1oc2ccccc2c1C(=O)Cc1ccccc1O[C@@H]1O[C@H](CO)[C@@H](O)[C@H](O)[C@H]1O	none (no result: PPC-1+TRAIL kill)
CC(/C=C/c1cccc([N+](=O)[O-])c1)=N/NC(=O)c1cccnc1	none
Cc1cccc(NC(=O)C(=O)NCCCc2ccccc2)c1	none (no result: TRAIL sens C8, SENP8 block-2)
O=C(COC(=O)c1cccnc1Cl)c1ccc(Cl)s1	SENP7 block 76.3, SENP6 block 55.9 (no result: PPC-1+TRAIL kill) | SENP8 confirm 67.0 | SENP6 confirm 62.9 | SENP7 conf 87.5 | Casp3 select 79.9 | SENP luc ctr 76.0
Oc1ccc(N=Nc2n[nH]c(-c3ccc(Br)cc3)n2)cc1	none (no result: SENP8 block-1, SENP7 block, SENP6 block)
